# Assay results: PubChem BioAssay AID1347423 (Functional Genomics Laboratory (NCATS/FGL), 2020)
# In all, about 52,000 sequences went through this assay and about 210 (0.4%) were called active. Many of the other results were omitted from the sample, so actives are more common in it than they were. Unmarked numbers belong to inactive results.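 How the source made its calls: active means gene whose silencing raises cell survival under the drug, median off-target-corrected z-score across its silencing RNAs 2 or more; inactive means the rest.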
# Test: Resistance to Poly (ADP-Ribose) Polymerase inhibitor: Gene Identification via Genome-wide siRNA Screen
# Details: mouse BRCA2 R2336H ES cells, olaparib, CellTiter-Glo viability; active compounds read high
# From the text: The role of Poly (ADP-Ribose) Polymerase (PARP) proteins in DNA repair has been elegantly utilized for the synthetic lethality-based treatment of BRCA-deficient tumors by PARP inhibitors. PARP inhibitors are now being used for treatment of BRCA-deficient breast and ovarian cancers. […] While several mechanisms of drug resistance have been identified, majority of these tumors develop drug resistance due to unknown causes. To identified novel regulators of chemo-resistance in BRCA2-mutated cells, we performed a genome wide siRNA library screen. We have found ES cells expressing a hypomorphic allele of BRCA2 to be hypersensitive to PAPP inhibitors (such as olaparib). We used ES cells expressing a mutant allele of BRCA2 that has a single amino acid substitution at position 2336 (arginine to histidine, R2336H). The screen was conducted using an Ambion (Thermo) Silencer Mouse Genome siRNA collection. The library targets 17,575 mouse genes with 3 siRNAs per gene. TET2 (E130014J05Rik) was identified as a top candidate.
# Transfections were performed in 384 well plates (Corning 3707). Plates were coated with 0.1% gelatin in H2O overnight at ambient temperature. Gelatin solution was aspirated (BioTek EL406) and siRNAs were printed using a Bravo VPrep liquid handler integrated within a BioCel automation platform (Agilent). Cell viability was measured using CellTiter Glo (Promega). For transfections, […] of serum free media containing Lipofectamine RNAiMax […] was added to wells containing siRNA (0.8pmol). Lipid and siRNA were allowed to complex for 45 min at ambient temperature before addition of 1000 cells in DMEM, 30% FBS to yield final transfection mixtures containing 20 nM siRNA in DMEM, 15% FBS. PARPi (olaparib, AZD2281) was added 48 h post-transfection (500 nM) and viability (CellTiter Glo, Promega) was assayed 72 h later on a PerkinElmer Envision 2104 Multilabel plate reader. Ambion Silencer Select Negative Control #2 was incorporated on all screening plates (16 wells) and the median negative control value on each plate was used for normalization. An siRNA targeting Trp53 was used as a positive control. This control yielded a median protective effect of ~1.9 fold versus negative control throughout the screen. The median absolute deviation (MAD) based z-score was calculated for each siRNA. Genes were then ranked by taking the median value for all siRNAs tested against a given gene. Scores were also adjusted for seed-based off-target effects to help deprioritize likely false positives.
row,Sequence,z-score
1,GGCGAAGGUGUAGAAUCUCTT against A830094I09Rik,2.23 (active)
2,CCCUGACGAAGCCAUACAUTT against Bcor,-1.33
3,GGGUAACAGUGGUGAACCUTT against Col1a1,-1.52
4,GGAUUCGAUUCUUCCAAAATT against Peli2,-1.02
5,GGAGCAGUAUAUCCUACAUTT against Olfr510,0.104 (active)
6,GGCGAAUUAUUGAAAACGUTT against Actr8,3.41 (active)
7,GCCAGUGCACUCCUCUUUUTT against Mmrp19,0.352
8,GGACUGAGGAAGAAUUUAATT against Grp58,-0.954
9,GGGCGACACAAGGUUUUUGTT against Kif3a,1.13 (active)
10,GGUGUGGGUGGGAAAAGAATT against 2610027C15Rik,-1.77
11,CCCACUCCAAACAUCUAAATT against Gadd45b,0.111
12,GGCUUAUCAGUCCAUGAAGTT against BC022224,1.93
13,GGACGAACCUUUAUACCAGTT against Arhgef15,-1.21
14,GGAAAGUGGUUUUGUCCACTT against Ing5,1.74
15,GGAAGUAGAGACAGGAGGATT against AF119384,1.25
16,CCUAUGAAGCUCCAUUAUGTT against Madcam1,0.762
17,CCUUGUACACGGAUUGAAUTT against Itga6,2.44 (active)
18,CGACAUGUAAAACUAUUGUTT against BC034097,0.0442 (active)
19,GCCUAGACCAGAGAAAGGUTT against AW555464,0.139
20,GCCACCUUGUUUCUCGAACTT against 1810008A18Rik,0.925
21,GGAAGAGAAAGACCUGAGATT against Glra1,-0.8
22,GGUGUUCCUGUCUUUCAUGTT against Chordc1,-1.35
23,GCUAAUUUGACAAAGACGGTT against Bfsp2,1.26
24,GCAACAUUAGGAUUUAUAGTT against 1110032E23Rik,-0.366
25,CGCCCAGUGCAAUUUUUUCTT against Gm592,-0.745
26,GCAGUAUAUCCUACAUUGGTT against Olfr510,1.69 (active)
27,CCUUUCAGGCCAAUUGGCATT against Ube2l6,0.111

row,Sequence,z-score
1,GGACUCUUUUCUACGUGGATT against Klhl1,3.47 (active)
2,CCAACUCGUUAUCACUAUATT against 1700001D09Rik,-0.0393
3,GGUGAUCAAUCCUCUAAUATT against Cri2,3.03
4,GGAAAGAAUAUGAGAAUGCTT against Reck,2.07
5,GCCCUUUGGAUAACAGUGATT against Sufu,-0.968
6,GGUCUUAGAAGAUUUUUCUTT against Adam21,2.43 (active)
7,CGUCUCUGCUGAGAACAUGTT against Kcnk15,2.15 (active)
8,GGCUGUAAUGAGGACUGAUTT against Deb1,-1.92
9,GGAUCACUACCAUGAAAACTT against Bace1,-0.551
10,GGUGAAACUGAAUAAAAUCTT against 4931406C07Rik,1.09
11,CCAACUCUGUUACAUUAUGTT against Fshprh1,0.377
12,GGAGCAAUGUUGUCACAACTT against Fbln1,-0.548
13,CCACUGAAGUUUUCAUUCUTT against Olfr1055,0.663
14,GGAUGAAAUUAACUCUGAATT against Adprt1,2.49 (active)
15,GCUGAAAAUACAAUCUCUGTT against Capn3,2.18
16,GGUGGAAUGAAAUAUGAAGTT against Ptp4a1,0.0271
17,GGAGUUGAAGUUUGUGACATT against Acpp,2.3 (active)
18,GGCACAAAGGCAGUUAUUCTT against 1110049G11Rik,0.847
19,CCCAGGACUCAUGAUUACATT against Tas2r134,-1
20,GGUGGUCUGGUUCAAGGAUTT against Mylk,-0.558
21,GGAAAUGUGACCACAAAGATT against Tas2r120,-0.347
22,GGUGUCUUAAAGCUGAAAUTT against E2f5,2.8
23,CGAUGAGAUGCGUAUUGAGTT against Card11,-0.977
24,GGGAUGCUUUUGGCCCAAATT against 1110008J03Rik,-0.285
25,GGAACAUAGUAGCAUGCCATT against Leprel2,-0.442
26,GGAAGAAAUGGACCAGCUGTT against Brp16,-1.27
27,CCCUCUUUAUCGUCUGUGATT against Gpha2,-0.468

row,Sequence,z-score
1,CUGUAAGGCGGAUAAGACCTT against 2610017I09Rik,-0.52
2,GGAGCAACAGCCAAAUACCTT against 1700001F22Rik,0.124
3,GGUCACUGUUUCCCUAGACTT against Prss33,-0.494 (active)
4,GGUUUUAGAAGGGAAACAUTT against Ppp2r2c,-0.761
5,GGACAAGUUUCAGUGACCCTT against Zdhhc9,-0.268
6,GGUACUAAACACCAACUCCTT against B230315M08Rik,1.28 (active)
7,GGUCAAAAGAAACAGGUGUTT against 2310047I15Rik,0.438
8,GGGUCCAUUGUCAAUGUCUTT against Cbr2,-0.721
9,CGAUCUACAUCUGCAUCAUTT against Olfr1212,-0.961
10,GGAGCUCAGAUGCAAUGAGTT against Zfp393,-0.714
11,CCAUGGAGAAUCAUGACAGTT against Slfn1,0.281
12,GGGAUCAUUAAACUUUUCCTT against Taf11,0.894
13,CCAUUCGGACCAAAGUGUATT against 4930563C04Rik,-1.48
14,GCUGUAUUGAAGGUCCCUUTT against Olfr744,-2.34
15,GGCUGUUUGUGGUAUAGGUTT against Lrrc3,1.52
16,GCGGCAGAUCUUCGAUUUCTT against 2610200G18Rik,-0.616
17,GGCAUUGUGAAGCUGAAACTT against Ptpn9,1.93 (active)
18,CAAAUUAUGAGUGAGAACCTT against Olfr340,-1.17
19,GCUAAAAUUGGAUCAAGGATT against Ccbp2,2.14
20,AUUCUGAACACUCCUCGGATT against C630041L24Rik,-0.69
21,GGGACACACGGUAUACAUCTT against Pfkl,0.358
22,GGCCAAUUUGAAUAAUCUATT against Zfp119,0.0816
23,GGAUAGCUGCCAACACUACTT against BC048937,-0.0419
24,GGUGAAAGUGAGAAGGAAGTT against 6720460F02Rik,-0.247
25,GGAUUCCCUAUCCCAUACCTT against Araf1,4.36 (active)
26,CCGCACAGACCAUAGUAGATT against 1700121L12Rik,0.0169
27,GGUAUCUUCAAGUACAUGATT against BC011426,0.138

row,Sequence,z-score
1,GCAUCUCACUCGUAAAGGUTT against 4732406D01Rik,-0.389
2,GGACCAGGUAUUCAUGAUCTT against Sema3c,1.79
3,GGAGAGAACUGGAAGAGAGTT against 0610040D20Rik,-2.18
4,GGAAAUGCCUUCAGAAAUUTT against Slc9a3r1,0.863
5,GGAAGAGAGGACCAUGAAGTT against Usp18,2.69 (active)
6,CCUGUUUACAAGGAAUUGATT against Itgb1,0.411
7,GAAAUCAUCCUGCCCAAAGTT against Vax1,0.607
8,CCAGAUUGGUGAUGGUAGUTT against LOC432637,0.502
9,GGCACCUAAAUUCUUGAAUTT against Hspb6,-0.361
10,GGAGUUGAUCAAGACAGAGTT against S100a5,-0.443
11,CGAUCUUCCAAACCCUCUUTT against Dhh,-0.652
12,GCAUUAUGACUCUAAUAGCTT against Olfr60,0.536
13,GGAGAGAAAGAAGUUGUUGTT against Lcn5,2.43
14,GCAUGCGCGCUACACUCUATT against Adamts5,0.75 (active)
15,GGGAGAAUUACCAAGAUCUTT against Elac1,2.5
16,GGAUGAUGAGAGAAACAAATT against Jak1,2.1 (active)
17,GGUGAUCCUCAUCAUCAGUTT against 2400010G15Rik,2.76 (active)
18,GAUCACAGUCACGAUAUAATT against Prss19,-1.28
19,GGUCCUUCCUCAGAUCCCUTT against 5730457F11Rik,1.66 (active)
20,GGUUUCUCUCUACGCUAUGTT against Nrp2,1.81
21,GCCGUUUUAUUCACGUGAATT against 1810033M07Rik,-0.105
22,GCCAACUCAGUUUUGAAUGTT against 4930404J24Rik,-0.142
23,CCAACUUCAAAACUAUCGUTT against Trp53bp1,1.96 (active)
24,CCGUCACUAUACCCAAGUUTT against Olfr802,-3.11
